The list is not random: actives were taken first. Their share in the collection is about 1.4%.
PV pol inh – poliovirus RNA polymerase inhibition; P03300; poliovirus polymerase elongation, fluorescence polarization; hits give low values; % elongation, % (compound at 16.7 µg/mL); hit rate 0.66% among 150,000; AID 588519; in the data active = % elongation below about 90%
AID504770 – growth inhibitors of E. coli YBA685 in a screen for V. cholerae RctB (chromosome II replication) inhibitors; E. coli YBA685 rctB-dependent plasmid, OD600 growth, 3 h; hits give low values; z-score (no concentration beside the values); hit rate 0.27% among 130,000; in the data active = z-score below about -2, passing the limit was not always enough
MenB inh – inhibitors of Mycobacterium tuberculosis MenB enzyme | P9WNP5 | MenB enzyme assay, absorbance read-out | inhibition, % (no concentration beside the values) | hit rate 0.43% among 100,000; in the data active = inhibition above about 21%, passing the limit was not always enough
Target sequence (P9WNP5 whole entry, looked up): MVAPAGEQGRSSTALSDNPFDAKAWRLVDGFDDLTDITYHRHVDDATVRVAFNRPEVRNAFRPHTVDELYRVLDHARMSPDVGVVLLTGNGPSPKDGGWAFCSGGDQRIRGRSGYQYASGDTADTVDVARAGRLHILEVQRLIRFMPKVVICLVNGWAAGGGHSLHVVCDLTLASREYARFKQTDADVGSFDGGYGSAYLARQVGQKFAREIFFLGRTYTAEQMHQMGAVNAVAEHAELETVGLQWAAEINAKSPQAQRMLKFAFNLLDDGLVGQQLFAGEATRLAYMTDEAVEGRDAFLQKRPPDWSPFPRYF
Mtb MbtI inh – MbtI salicylate synthase inhibition; hit rate 0.89% among 100,000; purified MbtI enzyme, fluorescence intensity read-out; P9WFX0; inhibition, % (no concentration beside the values); AID 493033; in the data active = inhibition mostly above about 56%, no sharp cut-off; inactive = mostly below about 77%
* = called active by the depositor; nt = no result given; ! = repeats disagree.

SMILES	PV pol inh	AID504770	MenB inh	Mtb MbtI inh
Cc1nc2nc(N3C(=O)c4ccccc4C3=O)[nH]n2c(=O)c1Cl	106	1	-13	-9
CC1(C)CC(NC(=O)CCCC(=O)O)CC(C)(C)N1	102	-0.2	-6	-19
CCCCn1c(COc2ccc(Cl)c(C)c2)nc2cc(S(N)(=O)=O)ccc21	113	0.65	-9	-5
Cc1cc(Cl)cc(C)c1OCC1COS(=O)O1 (configuration not stated)	82*	0.15	-6	-4
Brc1csc(CNCCc2ccco2)c1	86*	-0.3	8	9
CC(=O)Nc1cc2cc(-n3cccc3)ccc2oc1=O	nt	2	nt	nt
CS(=O)(=O)c1scc(-c2ccccc2Cl)c1C#N	nt	-0.6	nt	nt
COC(=O)Cn1cnc2c(cnn2-c2ccccc2)c1=O	nt	-0.35	nt	nt
CN(CC(=O)N1CCCCC1)S(=O)(=O)c1cnc[nH]1	nt	-0.75	nt	nt
CCC(=O)Nc1ccc2nc(C3CC3)n(Cc3ccc(Cl)cc3)c(=O)c2c1	101	2.5	31*	12
COc1cc(NC(C)CCCN)c2ncccc2c1 (configuration not stated)	58*!	0.25	-4	3
O=C(CCC1CCCCC1)NC1C=CS(=O)(=O)C1 (configuration not stated)	108	-0.4	-13	9
CC(C)Sc1nnc2oc3ccc(S(=O)(=O)N(C)C)cc3n12	6.0*	-0.3	17	14
Cc1nn(CCC#N)c2c1P(=S)(N1c3ccccc3CC1C)/C(=C1\N(C)c3ccccc3C1(C)C)C=N2 (configuration not stated)	98	1.9	-60	57*
CN(CC(=O)Nc1ccc(N2CCOCC2)cc1)Cn1nc(Nc2ccccc2F)sc1=S	96	0.8	-31	99*
O=C(NCc1ccccc1)C1CCN(C(=O)c2sccc2-n2cccc2)CC1	nt	-0.4	nt	nt
COC(=O)C1CCN(C(=O)c2cc(S(N)(=O)=O)ccc2OC)CC1	98	0.1	-30	5
COC(=O)CC1(O)c2ccccc2C(=O)N1Cc1ccccc1 (configuration not stated)	nt	-0.6	nt	nt
C=CCNC(=S)C(=O)Nc1ccccc1	81*	1.6	-42	nt
N#CCn1c(=O)c2c(ncn2Cc2ccccc2)n(Cc2ccccc2)c1=O	101	-0.35	0	-7
S=c1[nH]c2ccc(Cl)cc2o1	100	-2*	-53	64*
Cc1nn(Cc2c(Cl)cccc2Cl)c(Cl)c1CN1CCN(CC(=O)N2CCCC2)CC1	87*	1.7	15	5
Cc1ccc(Cl)cc1N1CCN(C(CC(=O)O)C(=O)c2ccc(F)cc2)CC1 (configuration not stated)	70*	-0.05	31*	7
Cc1ccc(C(=O)CSc2ncn[nH]2)c(C)c1	101	0.1	-2	70*
COc1ccc(-n2c(SCC(N)=O)nc3c(c2=O)SCC3)cc1	103	0.15	0	2
SMILES	PV pol inh	AID504770	MenB inh	Mtb MbtI inh
CN1CCN(C(c2ccccn2)c2c(-c3ccccc3)n(O)c3ccccc23)CC1 (configuration not stated)	88*	-0.15	-9	22
CCn1c(C(=O)OC)cc2c1ccn2-c1ccc(F)cc1	103	0.1	32*	90
Cn1c(=O)c(C2=NS(=O)(=O)c3ccccc3N2)c(O)c2ccccc21	99	0	33*	-5
Cn1c(C2CCCCC2)nc2ccccc21	102	1.2	28*	1
CN1c2ccsc2C(=O)/C(=C\Nc2ccc(F)cc2)S1(=O)=O	nt	0.4	nt	nt
CC(/C=C/c1ccccc1)=N\NC(N)=S	103	-0.45	-121	91*
N#CC1=C(SCC(=O)N(c2ccccc2)c2ccccc2)NC(=O)CC1c1ccco1 (configuration not stated)	nt	1.3	nt	nt
S=c1[nH]nc(Nc2cccc(Br)c2)s1	102	-0.35	-32	98*
C=CCN1C(=O)/C(=C\c2ccc(N(CC)CC)cc2)C(=O)NC1=S	100	0.2	-35	79*
Nn1cnn(CC(=O)Nc2nccs2)c1=S	74*	1.6	-17	nt
COc1ccc(Cn2c(=O)c3ccccc3n3c(-c4ccccc4O)nnc23)cc1	106	1.1	-13	-12
COc1ccc(C(=O)Nc2nccs2)c(F)c1	104	-3*	-26	-2
Cc1ccc(-n2c(C)nc3c(cnn3-c3ccccc3)c2=O)cc1	82*	nt	nt	nt
CN(C)CCNC(=O)c1ccc(Br)s1	89*	0.05	-13	0
Cc1cc(NC(=O)CC(C)C)no1	101	-0.5	-3	-13
CCOC(=O)c1c(NC(=O)c2ccccc2C)sc2c1CCCC2	84*	nt	nt	nt
NC(=S)NNc1ccc(Cl)c(Cl)c1	95	-0.85	-15	95*
CCOc1ccccc1NC(=O)CS	98	1.1	-140	83*
COC(=O)CNS(=O)(=O)c1ccsc1C(=O)OC	104	-0.35	-3	-6
Cc1ccc(NC2=C(c3ccc(C(F)(F)F)cc3)C(=O)c3ccccc32)cc1C	81*	nt	nt	nt
NNc1ccc(Cl)c(Cl)c1	96	-3.6*	nt	-3
Cc1cc(C)nc(NNC(=S)NCc2ccc3c(c2)OCO3)n1	98	-0.5	-16	75*
COc1ccc(N2CCN(CCNC(=O)c3cc(-c4ccccn4)nc4ccccc34)CC2)cc1	100	-0.45	4	-18
Cc1noc(C)c1COc1cccc(C(=O)N2CCc3ccccc32)c1	106	-2.5*	-17	-2
N#Cc1nc2[nH]c(-c3ccccc3)cc(=O)n2c1C#N	90*	0.1	-4	105
SMILES	PV pol inh	AID504770	MenB inh	Mtb MbtI inh
CCCc1c(C)c2ccc(OCC(=O)O)cc2oc1=O	nt	-1.1	nt	nt
O=C(COC(=O)C1CC1)c1ccc(OC(F)F)cc1	104	-1	3	-22
CC(=O)Nc1nc2c(Cl)cccc2s1	100	0.3	-1	2
COC(=O)c1cn(CC(=O)OCc2ccc(-n3nc(C)cc3C)cc2)c2ccccc12	102	-0.45	-43	-2
c1ccc(CCc2nn3c(COc4ccccc4)nnc3s2)cc1	99	-1	-34	76*
Cc1sc(Nc2ccccc2)nc1-c1ccccc1	101	0.5	-7	-2
O=C(Nc1cc(C(F)(F)F)cc(C(F)(F)F)c1)C(=S)NCCNc1cccc2ccccc12	71*	0.25	-8	nt
O=C1CC(N2CCCC2)C(=O)N1c1ccccc1 (configuration not stated)	103	-1.1	-13	63*
CC(=O)Nc1ccc(C(=S)NCCCO)cc1	77*	-1.1	-7	85
O=C1CC(=O)c2ccc3c4c(ccc1c24)C(=O)CC3=O	90	-0.1	-252	93*
CS(=O)(=O)c1nc(-c2ccc(Cl)cc2)n[nH]1	100	-0.55	0	nt
Cc1csc(Nc2ccccc2)n1	95	-0.85	nt	72*
CCOC(=O)c1cc2c(ccn2-c2ccc(F)cc2)n1CC(=O)c1ccc2c(c1)OCCO2	102	2.2	-52	-8
CCO/C=C1\C(=O)N(c2ccccc2)C(=O)c2ccccc21	80*	-0.3	nt	-13
Nc1cc(C(F)(F)F)ccc1-n1cnc2ccccc21	102	1.1	nt	90*
CC(Nc1ncnc2c1cnn2C)C1CC2CCC1C2 (configuration not stated)	102	-0.75	-1	-2
CCN1C(=O)/C(=C\c2cccc3c2-c2ccccc2C3=O)OC1=S	103	-0.8	-32	-1
CCOc1ccc2c(c1)SC1=NS(=O)(=O)CCN12	nt	-0.5	nt	nt
O=C1CN=C(Nc2ccccc2Cl)N1Cc1ccccc1	103	1.7	-22	-5

Assay outcomes as filed in PubChem BioAssay.
